Hit rate of the full screen: of about 1,400 compounds, about 380 (27%) were called active. The list shows a part of the results. A number with no mark means an inactive call.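 Rule for the calls: active = mean inhibition above 50% across duplicate retests at 10 µM; inactive = the rest.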
assay: yeast NALP1 reporter signal suppression – S. cerevisiae, luminescence, single concentration, NALP1 inhibitor project, confirmation (AID 488841);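 note: plate controls were DMSO in galactose medium for no effect and cells in plain SD medium for full effect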; details: S. cerevisiae NALP1/ASC/Caspase-1 reporter, beta-gal luminescence; at 10 µM; active compounds read high

| SMILES | inhibition |
| --- | --- |
| CCOc1nc(-c2ccccc2Cl)ccc1C#N | 42.2% |
| COc1ccc(-c2nc3c(c(=O)[nH]c(=O)n3Cc3ccccc3)n2C)cc1 | 27.9% |
| O=C(N/N=C/c1ccc2c(c1)OCO2)c1cccs1 | 51.4% (active) |
| COc1ccc2[nH]c(C)c(CCNC(=S)Nc3cc(C)cc(C)c3)c2c1 | 30% |
| Cc1ccc(NC(=O)/C=C\C(=O)NCC(=O)O)cc1C | 30.8% |
| CCOC(=O)n1c(=O)n(Cc2ccccc2)c2ccccc21 | 25.8% |
| CC1Cc2ccccc2N1CC(=O)Nc1ccc2c(c1)OC(F)(F)O2 (stereo unspecified) | 30.3% |
| CCOC(=O)/C(=C/c1ccc(OC(=O)c2ccccc2)cc1)C(C)=O | 55.4% (active) |
| CC(C)Cc1nnc(NC(=O)CSc2nc(N)cc(=O)[nH]2)s1 | 23.4% |
| Brc1ccc2c(c1)OCCOCCOc1cc(Br)ccc1OCCOCCOCCO2 | 59.6% (active) |
| N=c1ccn(Cc2ccc(Cl)cc2Cl)cc1 | 35.2% |
| O=C(NC1CCCCC1)c1noc2c1CCCCC2 | 70.2% (active) |
| CC(C)COC(=O)Nc1nnc(SCc2ccccc2F)s1 | 49.2% |
| CC(/C=N/NC(=O)c1c(Br)cnn1C)=C\c1ccccc1 | 54.4% (active) |
| OC(COCc1ccc2c(c1)OCO2)CN1CCN(Cc2ccccc2)CC1 (stereo unspecified) | 32% |
| CC(C)c1ccc(N2C(=O)CC(Sc3ncn[nH]3)C2=O)cc1 (stereo unspecified) | 48.5% |
| Cc1sc2ncnc(N/N=C/c3ccccc3O)c2c1C | 40.2% |
| O=S(=O)(NC1CCCCC1)c1ccc(F)c2ccccc12 | 51.6% (active) |
| N/C(Cc1ccccc1)=N\OC(=O)c1cccc2ccccc12 | 39.9% |
| CC(C)(C)c1ccc(/C=C/C(=O)c2ccc(NC3=NCCCS3)cc2)cc1 | 43.9% |
| O=C(CSc1ncn[nH]1)NC12CC3CC(CC(C3)C1)C2 | 22.3% |
| N#Cc1cccc(N=Cc2c(O)ccc3ccccc23)c1 | 24.8% |

| SMILES | inhibition |
| --- | --- |
| COC(=O)c1cc(=O)n(-c2ccccc2)c(=Nc2ccccc2)s1 | 49.4% |
| Cc1ccc(S(=O)(=O)N(C)C)cc1NC(=O)Nc1ccccc1F | 21.1% |
| Cc1cc(C)c(S(=O)(=O)N(CC(=O)O)CC(=O)O)c(C)c1 | 25.9% |
| COc1ccc(Cc2ccc(OC)c(N)c2)cc1N | 36.5% |
| COCCN=C1Sc2nc3ccc(C)cc3cc2CN1Cc1ccco1 | 45.9% |
| O=C(CCN1C(=O)c2ccccc2C1=O)N1CCN(C2c3ccccc3-c3ccccc32)CC1 | 18.4% |
| C(#Cc1ccc(C#CCN2CCCC2)cc1)CN1CCCC1 | 17.6% |
| COc1ccc(C(=O)c2c(C(F)(F)F)oc3c2C(=O)c2ccccc2C3=O)cc1 | 22.6% |
| CNc1nc(SCc2ccc(C)cc2)nc2c1CCCC2 | 98.8% (active) |
| COc1ccc(C(=O)O/N=C(\N)Cc2ccc(Cl)cc2Cl)cc1OC | 40.5% |
| CCOC(=O)NC1(NCc2ccccc2)Oc2ccccc2O1 | 32.2% |
| c1ccc(-c2nc3cc4ccccc4cc3[nH]2)nc1 | 73.2% (active) |
| CCc1cccc(C)c1NC(=S)NCCc1c(C)[nH]c2ccc(C)cc12 | 34.2% |
| CCOC(=O)c1[nH]c2ccc(Br)cc2c1NC(=O)CCN1CCC(C)CC1 | 32.4% |
| COc1cccc(NC(=O)Cn2cnc3sc(C)c(S(=O)(=O)N4CCCCC4)c3c2=O)c1 | 20.9% |
| Cc1n[nH]c(C)c1S(=O)(=O)N1CCN(C2CCCCC2)CC1 | 16.5% |
| CCNC(=S)SCCOc1ccccc1C | 57.5% (active) |
| O=C(Nc1ccc2nc3ccccc3nc2c1)c1ccccc1 | 70.2% (active) |
| C/C(=C(\C#N)C(=O)NCc1ccccc1)N(C)C | 33.3% |
| COC(=O)c1ccc(NC(=O)c2ccccc2N(C)S(=O)(=O)c2ccccc2)cc1 | 37% |
| OCCn1c(-c2ccc(F)cc2)csc1=Nc1ccccc1 | 27.4% |
| CCOC(=O)C1CCCN(Cc2ccc(OCC)cc2)C1 (stereo unspecified) | 41.2% |

| SMILES | inhibition |
| --- | --- |
| CCc1cccc2c(C(=O)COC(=O)c3ccccc3)c[nH]c12 | 40% |
| COc1ccc(C(=O)NCc2ccccc2)cc1S(=O)(=O)N1CCCc2ccccc21 | 32.7% |
| COC(=O)c1c(S(=O)(=O)NCc2ccccc2)sc(C(=O)O)c1C | 22% |
| CCN1/C(=C/C=C/C=C/c2sc3ccccc3[n+]2CC)Sc2ccccc21 | 51% (active) |
| N#CC(C#N)=C1C=CC=CN1/C(=C\c1ccccc1Cl)C(=O)c1ccccc1 | 5.75% |
| CCOc1ccc(OCCCCn2ccnc2)cc1 | 34.5% |
| Oc1c(I)cc(Cl)c2cccnc12 | 56.2% (active) |
| O=C(Nc1nccs1)c1sc2ccccc2c1Cl | 61.4% (active) |
| O=C1CCCc2ccccc2N1Cc1ccc(Cl)cc1Cl | 28.2% |
| Brc1cccc(OCCCCN2CCCCC2)c1 | 29.7% |
| CC1(C)NC(=O)N(CCCCOc2ccc3ccccc3c2Cl)C1=O | 38.6% |
| CCCC(CCC)c1nc2ccncc2[nH]1 | 27.4% |
| Cc1ccc(OCc2nc(-c3ccc(Cl)cc3)n[nH]2)cc1 | 66.9% (active) |
| O=C(/C=C/c1cccc([N+](=O)[O-])c1)c1ccco1 | 38.9% |
| O=C(CCSc1nc2cc(Cl)ccc2o1)N1CCOCC1 | 24.1% |
| Cc1ccc(S(=O)(=O)c2nc(C)oc2NCc2ccccc2)cc1 | 35% |
| CC(C)CN=Cc1c(O)c([N+](=O)[O-])cc2oc3c(c12)CCCC3 | 35.5% |
| CSCc1ccc(C(=O)Nc2cc(C)cc(C)c2)cc1 | 76% (active) |
| CSc1ccc2c(c1)N(CCC1CCCCN1C)c1ccccc1S2 (stereo unspecified) | 71.1% (active) |
| Cc1nc2c(=O)n(C)c(=O)n(C)c2nc1Cl | 36.3% |
| CN1C(=O)CSc2ccc(NC(=O)N3CCN(c4ccccn4)CC3)cc21 | 24% |
| CC(NC(=O)/C(C#N)=C/c1ccc([N+](=O)[O-])o1)c1ccccc1 (stereo unspecified) | 52.1% (active) |

Source: PubChem BioAssay AID488841 (Sanford-Burnham Center for Chemical Genomics, 2010)
